DT40 TDP1 no CPT = qHTS for Inhibitors of human tyrosyl-DNA phosphodiesterase 1 (TDP1): qHTS in cells in absence of CPT; Potency, µM (highest dose often 46.2 µM), for the others: at the top dose activity change, negative = growth inhibition, usual class: inhibitors; DT40 Tdp1-/- hTDP1 cells, no CPT, ATP luminescence, 48 h; 15% of 420,000 active; note: potency is the fitted concentration of half-maximal effect; % is set by controls: 0 for no effect and ±100 for the full control effect; nearly all actives have a fitted effect of over 55% in size
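Chicken DT40 Tdp1-/- cells stably complemented with human TDP1 were seeded at 400 cells/well with DMSO in place of 20 nM camptothecin. After compound pinning, cells grew at least 48 hr at 37 °C; viability read by CellTiter-Glo luminescence.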
HepG2 viability = HepG2 cytotoxicity, counter-screen for TGF-b inhibitors; HepG2 CAGA-GFP viability, ATP luminescence, 18 h; Potency, µM (highest dose often 46.1 µM), inactives show at the highest dose activity change, negative = cytotoxicity, actives largely listed as cytotoxic; 0.76% of 410,000 active; note: potency is the fitted concentration of half-maximal effect
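HepG2 CAGA-GFP cells (1000/well, DMEM with 1% FBS) received compound, then TGF-beta at 500 pg/mL final, and were incubated 18 hours at 37 degrees C. Viability was read by CellTiter-Glo luminescence. Media-only wells were set as complete cell-killing and DMSO as no toxicity.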
TDP1 cell CPT = growth inhibition of DT40 Tdp1-/-;hTDP1 cells with camptothecin (screen for TDP1 inhibitors). chicken DT40 Tdp1-/-;hTDP1 cells + 20 nM CPT, ATP luminescence, 48 h. Potency, µM (titrated, usually from 46.2 µM), without a hit: top-dose activity change, negative = growth inhibition, most hits filed as inhibitors. 12% of 420,000 active. AID 686979; note: potency is the fitted concentration of half-maximal effect; % is set by controls: 0 for no effect and ±100 for the full control effect; nearly all actives have a fitted effect of over 55% in size
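Chicken DT40 Tdp1-/- cells stably complemented with human TDP1 were seeded at 400 cells/well in medium containing 20 nM camptothecin, exposed to pin-transferred compounds, and grown at 37 °C for at least 48 hr. Viability was read as ATP luminescence.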
TDP1 inh = inhibitors of human tyrosyl-DNA phosphodiesterase TDP1 | Q9NUW8 | recombinant TDP1, AlphaScreen DNA substrate cleavage | Potency, µM (titrated, usually from 130 µM), for inactives: at the top dose activity change, negative = inhibition, usual class: inhibitors | 0.28% of 350,000 active; note: potency is the fitted concentration of half-maximal effect; % is set by controls: 0 for no effect and ±100 for the full control effect; nearly all actives have a fitted effect of over 40% in size
Target sequence (Q9NUW8 whole entry, looked up): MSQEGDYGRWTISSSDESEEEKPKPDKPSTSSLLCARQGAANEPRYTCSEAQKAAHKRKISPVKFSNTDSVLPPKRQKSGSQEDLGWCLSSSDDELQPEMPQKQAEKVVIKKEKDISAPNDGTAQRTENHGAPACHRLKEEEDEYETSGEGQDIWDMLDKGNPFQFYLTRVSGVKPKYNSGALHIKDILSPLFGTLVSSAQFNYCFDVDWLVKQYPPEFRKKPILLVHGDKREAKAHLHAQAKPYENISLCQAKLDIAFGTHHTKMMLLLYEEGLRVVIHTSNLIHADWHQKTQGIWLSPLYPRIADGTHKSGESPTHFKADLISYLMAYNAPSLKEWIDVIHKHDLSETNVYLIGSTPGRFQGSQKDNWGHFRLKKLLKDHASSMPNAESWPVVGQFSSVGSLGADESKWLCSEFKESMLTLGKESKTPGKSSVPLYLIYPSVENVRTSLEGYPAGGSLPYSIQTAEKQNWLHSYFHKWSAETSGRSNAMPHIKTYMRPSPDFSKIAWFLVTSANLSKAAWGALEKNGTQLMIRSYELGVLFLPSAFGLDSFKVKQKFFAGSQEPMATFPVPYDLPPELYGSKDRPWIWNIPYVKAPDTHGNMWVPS
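Recombinant human Tdp1 (E. coli-expressed, 1 nM final) preincubated with compounds 15 min at room temperature, then 5'-biotin/3'-phosphotyrosine-FITC DNA substrate (15 nM final) added for 5 min. AlphaScreen beads (10 ug/ml final) added 10 min; cleavage lowers signal.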
IL1B secr inh = inflammasome signaling inhibition, IL-1 beta readout; 4.7% of 360,000 active; activity change, % at 57.5 µM; THP-1 LPS/ATP IL-1B secretion, AlphaLISA, 16 h; hits give low values; in the data active = activity change below about -50%; inconclusive = mostly about -30% to -49%; note: % is set by controls: 0 for no effect and ±100 for the full control effect
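THP-1 cells pretreated 1 hr with compounds (up to 57.5 uM final), then stimulated with LPS (250 ng/mL final) plus ATP (1.25 mM final); secreted IL-1B measured by AlphaLISA after 16 hr, decreased signal indicating inhibition.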
TGFb inhibitor = blocks TGF-b signaling; 1.2% of 410,000 active; AID 588855; HepG2 CAGA-GFP TGF-b/SMAD3 reporter, GFP fluorescence, 18 h; TGF-beta stimulated, 500 pg/mL final; Potency, µM (doses to about 46.1 µM), for the others: at the highest dose activity, negative = inhibition, hits mostly inhibitors; note: potency is the fitted concentration of half-maximal effect; % is set by controls: 0 for no effect and ±100 for the full control effect; nearly all actives have a fitted effect of over 65% in size
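GFP signal (ex488/em500-530) from TGF-beta-stimulated HEPG2 CAGA-GFP cells, 500 pg/mL final, 18 h at 37 degrees C in DMEM plus 1% FBS, normalized to unstimulated and DMSO-stimulated controls.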
Active calls of the source: *; ? = inconclusive; · = no result given; [ ] = remark or other dose. Hits are enriched below; roughly 18% of the tested compounds scored in any of these assays. Unless noted, calls come from the whole dose curve; as a rule, active = well fitted curve in the direction sought with a large enough effect; inconclusive = small, poorly fitted or top-dose-only effect, or another doubt; inactive = no such curve, though single readings can be large; an effect the other way counts as inactive or inconclusive.

SMILES	DT40 TDP1 no CPT	HepG2 viability	TDP1 cell CPT	TDP1 inh	IL1B secr inh	TGFb inhibitor
CCOC(=O)c1c(NC(=O)c2cc(OCC)c(OCC)c(OCC)c2)sc2c1CCCCC2	23µM*	2%	?	4%[12.3 µM]	·	-3%
c1csc(-c2cn3ccc4ccccc4c3n2)c1	-19%	-33%	-14%	-3%	-62*	-22%
Fc1ccccc1-c1csc(=Nc2cccnc2)n1CCCn1ccnc1	16µM*	-10%	26µM*	7%	?	?
Cc1cc(C)c(O)c(CN(C)Cc2cc(Cl)cc(Cl)c2O)c1	16µM*	-58%	?	·	-90*	?
COc1ccc(-n2c(C)cc(C=O)c2C)cc1Cl	-26%	-5%	-27%	-1%	-1	-15%
COc1ccc(NC(=O)Cn2c(=O)n(CCCC(=O)NCc3ccccc3OC)c(=O)c3ccccc32)cc1Cl	-21%	-48%	?	5%	·	31%
Cc1ccc(C(=O)NCCc2ccc(S(N)(=O)=O)cc2)cc1[N+](=O)[O-]	-21%	-7%	-21%	-3%	23	-15%
Nc1nc(NCCN2CCOCC2)nc(NCc2ccccc2)c1[N+](=O)[O-]	18µM*	68%	?	5%	-2	6%
CCCOc1ccc(/C=N/Nc2cc(N3CCOCC3)ncn2)c(O)c1	10µM*	-21%	?	·	103	-17%
COc1ccc(CCNCc2c(C(=O)O)c(C)n(Cc3ccccc3C)c2C)c(OC)c1	18µM*	-24%	?	3%	·	-23%
CCn1ccnc1CN(C)Cc1nc(Cc2cccc(C(F)(F)F)c2)no1	-14%	23%	-3%	-6%	20	-14%
C[C@@H]1COC(=O)[C@H](NC(=O)OCC2c3ccccc3-c3ccccc32)C/C=C\C[C@@H](CC(=O)N[C@@H](CO)Cc2ccccc2)C(=O)N1	8.2µM*	6%	8.2µM*	-2%	20	-23%
O=C(CSc1nncn2c1cc1sccc12)Nc1ccc(Br)cc1F	2%	-29%	-6%	3%	·	?
Cc1cc(C(=O)Nc2cccc(-c3nc(CNC(=O)c4sc(C)nc4C)c(C)o3)c2)c(C)o1	21µM*	·	7%[9.04 µM]	·	·	·
CCn1nc(C)cc1C(=O)OCC(=O)c1ccc(Cl)cc1	-18%	-14%	-15%	0%	6	-1%
CC1CCN(S(=O)(=O)c2nnc(NC(=O)c3cccc(Cl)c3)s2)CC1	21µM*	-37%	13µM*	5%	23	?
CSc1ccccc1NC(=O)Nc1ccc(F)c(Cl)c1	?	-14%	?	-1%	?	-11%
CC(=O)N1CCN(c2ccccc2NC(=O)COc2ccc(Cl)cc2Cl)CC1	?	-19%	?	3%	-7	-13%
CSc1nc(N)c2ncn([C@H]3O[C@H](COP(=O)(O)OP(=O)(O)O)[C@@H](O)[C@@H]3O)c2n1	?	·	?	12%[56.1 µM]	·	·
CCOC(=O)C1=C[C@@H](C(C)(C)C)N(S(=O)(=O)c2ccc(C)cc2)[C@H]1c1ccccc1	?	-25%	?	·	19	?
COc1cc2c(cc1OC)CN(C(=O)c1cccc(S(=O)(=O)N(C)C)c1)CC2	0%	-28%	-10%	·	10	-24%
CC(C)(C)c1csc(NC(=O)CSc2nc3ccccc3c(=O)[nH]2)n1	23µM*	-19%	18µM*	-2%	17	-44%
CC(NC(=O)COC(=O)c1cc(NS(=O)(=O)c2ccc(Cl)c([N+](=O)[O-])c2)ccc1O)C1CC2CCC1C2 (configuration not stated)	?	-96%	?	7%	-107*	?
O=C(NC1CCCc2c1cnn2-c1cc(F)cc(F)c1)c1ccccn1 (configuration not stated)	-21%	-29%	?	·	-16	0%
Cc1nnc(NC(=O)CSCc2cc(=O)c3cc(Cl)ccc3[nH]2)s1	2%	-4%	-17%	5%	·	15%
SMILES	DT40 TDP1 no CPT	HepG2 viability	TDP1 cell CPT	TDP1 inh	IL1B secr inh	TGFb inhibitor
Cc1ccc(CN(c2ccc(C(=O)N3CCc4ccccc4C3)cc2)S(C)(=O)=O)cc1	15µM*	1%	?	2%	4	-9%
COc1cc2ncnc(Nc3cccc(Cl)c3)c2cc1OC	13µM*	-38%	18µM*	7%[56.1 µM]	·	?
Cc1cc(SCc2cc(=O)[nH]c3ccccc23)nc2ccccc12	?	-33%	23µM*	6%	45	-3%
OC(c1ccc(-c2ccccc2)cc1)c1ncc(-c2ccc(F)cc2)[nH]1 (configuration not stated)	?	-10%	29µM*	·	27	?
O=C(COC(=O)C1(c2ccccc2F)CCCC1)NCc1cccs1	23µM*	9%	?	0%	?	25%
COC(=O)C1CCN(C(=O)COC(=O)CNC(=O)c2ccc(Cl)cc2Cl)CC1	?	-19%	20%	-12%	19	1%
Cc1cc(N2CCN(C)CC2)nc2ccc(NC(=O)Nc3ccc(F)cc3F)cc12	-75%	-19%	?	3%	·	26%
O=C(CCN1C(=O)C2CCCCC2C1=O)Nc1nc(-c2ccccc2)cs1 (configuration not stated)	?	5%	?	7%	11	-14%
O[C@@H]1CN(CC2CCCCC2)[C@@H](c2ccccc2)C[C@H]1n1cc(-c2ccc(F)cc2)nn1	?	-17%	?	·	-2	?
CCCCn1c(N)c(N(CC(C)C)C(=O)CC2CCCC2)c(=O)[nH]c1=O	-2%	8%	-2%	-7%	0	?
c1cnc(N2CCN(Cc3c[nH]c4ccccc34)CC2)nc1	2.1µM*	-24%	1.8µM*	1%	?	?
Cc1cccc(Cn2c(SCc3ccc(C(=O)NCCc4ccccc4)cc3)nc3ccncc32)c1	13µM*	-52%	?	10%	·	7.9µM*
Cn1c(-c2ccc(C(C)(C)C)cc2)n[nH]c1=S	?	-4%	?	?	15	0%
NNC(=O)c1ccc(OCC2CC(c3ccc(Cl)cc3)=NO2)cc1 (configuration not stated)	?	13µM*	?	·	-1	?
CO[C@H]1C[C@@H]2CC[C@@H](C)[C@@](O)(O2)C(=O)C(=O)N2CCCC[C@H]2C(=O)O[C@H]([C@H](C)C[C@@H]2CC[C@@H](O)[C@H](OC)C2)CC(=O)[C@H](C)C=C(C)[C@@H](O)[C@@H](OC)C(=O)[C@H](C)C[C@H](C)/C=C/C=CC=C1C	0.0047µM*	·	0.0024µM*	·	·	·

Screening results: PubChem, National Center for Advancing Translational Sciences (NCATS)
